# Test results as given in paper PMC7862700, “An all-to-all approach to the identification of sequence-specific readers for epigenetic DNA modifications on cytosine”.
# Legend:
# Test in all cases: DAPPL (digital affinity profiling via proximity ligation, sequencing); 10 mM Tris-HCl pH 7.5, 50 mM NaCl, 1 mM DTT, 4% glycerol, room temperature, 30 min; GST-TFs on glutathione beads, 16-mer random dsDNA library, 0.1% formaldehyde crosslink after washing; high values mean tight binding
# ETV5 = ETV5 (Homo sapiens, UniProt P41161 1-510); details: protein: recombinant; tags: N-terminal GST; dsDNA, one strand shown
# Sequence of ETV5 (P41161 whole entry, the tested form may be a part): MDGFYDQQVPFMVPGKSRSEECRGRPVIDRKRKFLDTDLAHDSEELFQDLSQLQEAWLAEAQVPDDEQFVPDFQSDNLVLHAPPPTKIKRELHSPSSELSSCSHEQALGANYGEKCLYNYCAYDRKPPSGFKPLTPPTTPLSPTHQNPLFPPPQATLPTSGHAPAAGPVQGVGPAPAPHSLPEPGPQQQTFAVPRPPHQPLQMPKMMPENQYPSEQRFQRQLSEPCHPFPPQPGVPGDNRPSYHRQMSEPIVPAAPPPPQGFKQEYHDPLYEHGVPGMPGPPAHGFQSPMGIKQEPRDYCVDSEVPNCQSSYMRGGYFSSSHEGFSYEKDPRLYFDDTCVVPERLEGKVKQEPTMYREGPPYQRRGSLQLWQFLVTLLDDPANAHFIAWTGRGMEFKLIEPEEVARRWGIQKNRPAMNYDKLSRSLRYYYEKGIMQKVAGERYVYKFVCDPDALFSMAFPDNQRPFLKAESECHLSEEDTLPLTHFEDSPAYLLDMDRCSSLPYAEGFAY
# In short: (§1)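 Binding signal is each hexamer's read frequency for a factor divided by its frequency in the tag-only sample. The factors were GST-fused human transcription factors from yeast, captured on glutathione beads, DNA-barcoded and pooled with that sample. Pools were incubated with 200 nmole of a random double-stranded 16-mer DNA library in Tris/NaCl/DTT/glycerol buffer at room temperature for 30 min, then washed, crosslinked with 0.1% formaldehyde, proximity-ligated with BsaI/T4 ligase (1 h, 37 °C), PCR-amplified and sequenced on an Illumina NextSeq500.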
# HSF1 = HSF1 (Homo sapiens, UniProt Q00613 1-529); details: protein: recombinant; tags: N-terminal GST; chain copies: 3; dsDNA, one strand shown
# Sequence of HSF1 (Q00613 whole entry): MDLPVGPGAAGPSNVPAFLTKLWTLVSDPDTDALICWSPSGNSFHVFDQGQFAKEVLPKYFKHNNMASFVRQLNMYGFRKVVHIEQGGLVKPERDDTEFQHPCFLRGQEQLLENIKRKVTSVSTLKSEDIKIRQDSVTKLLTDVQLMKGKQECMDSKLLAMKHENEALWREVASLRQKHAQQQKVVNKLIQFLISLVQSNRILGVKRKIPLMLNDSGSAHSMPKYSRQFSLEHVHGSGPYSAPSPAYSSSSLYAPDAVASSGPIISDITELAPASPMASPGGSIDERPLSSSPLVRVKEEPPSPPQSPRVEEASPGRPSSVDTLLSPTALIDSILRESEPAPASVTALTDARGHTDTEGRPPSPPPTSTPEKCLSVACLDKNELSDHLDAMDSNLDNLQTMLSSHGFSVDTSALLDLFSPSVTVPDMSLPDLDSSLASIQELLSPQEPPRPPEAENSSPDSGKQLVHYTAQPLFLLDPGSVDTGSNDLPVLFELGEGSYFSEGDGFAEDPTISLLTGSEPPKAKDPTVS
# In short: as §1
# SPIC = molecular target: T1, SPIC (Homo sapiens, UniProt Q8N5J4 1-248); details: protein: recombinant; tags: N-terminal GST; dsDNA, one strand shown
# T1 sequence: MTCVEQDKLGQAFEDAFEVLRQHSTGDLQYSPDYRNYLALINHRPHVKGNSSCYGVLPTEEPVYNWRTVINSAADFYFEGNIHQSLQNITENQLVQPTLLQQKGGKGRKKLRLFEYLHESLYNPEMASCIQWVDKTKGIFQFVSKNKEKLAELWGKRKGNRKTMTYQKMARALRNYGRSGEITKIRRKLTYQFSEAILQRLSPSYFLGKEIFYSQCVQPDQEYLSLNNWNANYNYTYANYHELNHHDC
# In short: as §1
# ELF4 = ELF4 (Homo sapiens, UniProt Q99607 1-663); details: protein: recombinant; tags: N-terminal GST; dsDNA, one strand shown
# Sequence of ELF4 (Q99607 whole entry): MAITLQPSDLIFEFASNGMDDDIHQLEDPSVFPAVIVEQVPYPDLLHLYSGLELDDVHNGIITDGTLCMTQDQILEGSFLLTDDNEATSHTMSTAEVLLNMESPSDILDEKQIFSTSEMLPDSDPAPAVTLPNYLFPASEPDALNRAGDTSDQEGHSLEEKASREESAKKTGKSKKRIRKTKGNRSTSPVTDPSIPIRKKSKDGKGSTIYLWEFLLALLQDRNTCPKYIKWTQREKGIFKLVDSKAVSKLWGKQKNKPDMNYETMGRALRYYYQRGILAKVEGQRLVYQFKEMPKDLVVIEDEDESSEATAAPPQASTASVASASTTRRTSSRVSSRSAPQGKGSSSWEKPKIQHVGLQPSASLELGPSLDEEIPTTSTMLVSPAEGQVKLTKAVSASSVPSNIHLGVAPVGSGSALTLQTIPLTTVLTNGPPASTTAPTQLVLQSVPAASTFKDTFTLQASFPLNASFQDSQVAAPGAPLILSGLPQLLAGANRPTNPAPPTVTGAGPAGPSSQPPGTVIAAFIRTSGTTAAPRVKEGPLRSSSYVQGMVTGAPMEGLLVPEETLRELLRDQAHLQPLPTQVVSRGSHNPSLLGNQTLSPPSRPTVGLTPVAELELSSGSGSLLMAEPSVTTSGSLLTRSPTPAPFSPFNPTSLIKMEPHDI
# In short: as §1
# ELF3 = molecular target: T2, ELF3 (Homo sapiens, UniProt P78545 1-371); details: protein: recombinant; tags: N-terminal GST; dsDNA, one strand shown
# T2 sequence: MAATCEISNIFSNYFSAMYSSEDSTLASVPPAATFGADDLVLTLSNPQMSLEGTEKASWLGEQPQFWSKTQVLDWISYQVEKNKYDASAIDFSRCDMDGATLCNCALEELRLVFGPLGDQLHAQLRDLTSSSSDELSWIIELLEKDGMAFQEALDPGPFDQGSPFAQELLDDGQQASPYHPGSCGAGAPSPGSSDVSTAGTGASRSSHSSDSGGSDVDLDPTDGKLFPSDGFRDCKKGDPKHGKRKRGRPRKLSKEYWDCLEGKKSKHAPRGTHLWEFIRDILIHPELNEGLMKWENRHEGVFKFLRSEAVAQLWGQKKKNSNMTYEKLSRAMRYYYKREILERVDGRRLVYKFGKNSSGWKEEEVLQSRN
# In short: as §1
# CRX = CRX (Homo sapiens, UniProt O43186 1-299); details: protein: recombinant; tags: N-terminal GST; dsDNA, one strand shown
# Sequence of CRX (O43186 whole entry): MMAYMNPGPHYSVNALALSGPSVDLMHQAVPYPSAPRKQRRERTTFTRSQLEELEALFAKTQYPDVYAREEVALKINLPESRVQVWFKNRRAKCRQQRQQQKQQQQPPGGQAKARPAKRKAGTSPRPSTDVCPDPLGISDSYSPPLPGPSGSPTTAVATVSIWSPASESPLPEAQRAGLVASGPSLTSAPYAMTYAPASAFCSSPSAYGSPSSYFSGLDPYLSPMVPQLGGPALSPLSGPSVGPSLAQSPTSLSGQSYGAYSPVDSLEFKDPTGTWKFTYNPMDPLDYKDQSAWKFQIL
# In short: as §1
# ETV1 = ETV1 (Homo sapiens, UniProt P50549 1-477); details: protein: recombinant; tags: N-terminal GST; dsDNA, one strand shown
# Sequence of ETV1 (P50549 whole entry): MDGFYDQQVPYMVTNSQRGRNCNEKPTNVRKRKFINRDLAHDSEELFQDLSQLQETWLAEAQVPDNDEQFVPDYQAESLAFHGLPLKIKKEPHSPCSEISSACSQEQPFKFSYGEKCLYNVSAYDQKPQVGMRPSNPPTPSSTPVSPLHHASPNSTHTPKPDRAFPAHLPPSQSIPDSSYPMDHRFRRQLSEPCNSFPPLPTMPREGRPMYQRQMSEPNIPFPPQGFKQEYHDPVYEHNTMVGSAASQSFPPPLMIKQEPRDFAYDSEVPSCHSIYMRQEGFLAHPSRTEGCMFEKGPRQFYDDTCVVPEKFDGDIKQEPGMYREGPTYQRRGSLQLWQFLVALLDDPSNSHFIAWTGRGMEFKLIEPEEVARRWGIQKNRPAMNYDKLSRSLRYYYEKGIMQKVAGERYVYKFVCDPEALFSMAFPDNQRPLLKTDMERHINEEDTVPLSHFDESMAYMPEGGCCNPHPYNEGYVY
# In short: as §1
# ERF = molecular target: T3, ERF (Homo sapiens, UniProt P50548 1-548); details: protein: recombinant; tags: N-terminal GST; dsDNA, one strand shown
# T3 sequence: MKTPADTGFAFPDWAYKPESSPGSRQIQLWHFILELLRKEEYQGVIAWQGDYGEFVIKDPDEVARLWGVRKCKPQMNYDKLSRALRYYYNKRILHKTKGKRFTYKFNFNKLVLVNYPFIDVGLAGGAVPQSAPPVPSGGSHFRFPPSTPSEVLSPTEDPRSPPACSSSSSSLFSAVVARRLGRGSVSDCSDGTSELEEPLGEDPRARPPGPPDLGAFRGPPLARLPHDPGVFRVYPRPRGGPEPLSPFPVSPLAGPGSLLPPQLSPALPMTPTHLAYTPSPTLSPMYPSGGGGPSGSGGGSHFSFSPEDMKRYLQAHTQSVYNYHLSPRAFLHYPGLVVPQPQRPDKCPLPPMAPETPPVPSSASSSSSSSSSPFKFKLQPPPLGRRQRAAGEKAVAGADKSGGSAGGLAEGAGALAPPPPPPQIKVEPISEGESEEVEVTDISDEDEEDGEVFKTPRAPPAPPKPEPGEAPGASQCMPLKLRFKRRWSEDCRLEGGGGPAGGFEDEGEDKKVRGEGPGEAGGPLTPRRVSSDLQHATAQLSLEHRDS
# In short: as §1
# ETV3L = molecular target: T4, ETV3L (Homo sapiens, UniProt Q6ZN32 1-361); details: protein: recombinant; tags: N-terminal GST; dsDNA, one strand shown
# T4 sequence: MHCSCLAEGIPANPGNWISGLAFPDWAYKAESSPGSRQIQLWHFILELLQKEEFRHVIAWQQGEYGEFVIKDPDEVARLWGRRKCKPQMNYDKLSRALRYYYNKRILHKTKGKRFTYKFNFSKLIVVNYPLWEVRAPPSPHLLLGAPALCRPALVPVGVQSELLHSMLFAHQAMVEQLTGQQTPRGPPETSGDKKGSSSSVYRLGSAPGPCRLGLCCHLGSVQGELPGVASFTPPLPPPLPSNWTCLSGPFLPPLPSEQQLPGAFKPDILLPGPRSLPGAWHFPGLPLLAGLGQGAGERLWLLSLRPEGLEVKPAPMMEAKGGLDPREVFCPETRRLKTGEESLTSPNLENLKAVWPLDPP
# In short: as §1
# ETS2 = molecular target: T5, ETS2 (Homo sapiens, UniProt P15036 1-469); details: protein: recombinant; tags: N-terminal GST; dsDNA, one strand shown
# T5 sequence: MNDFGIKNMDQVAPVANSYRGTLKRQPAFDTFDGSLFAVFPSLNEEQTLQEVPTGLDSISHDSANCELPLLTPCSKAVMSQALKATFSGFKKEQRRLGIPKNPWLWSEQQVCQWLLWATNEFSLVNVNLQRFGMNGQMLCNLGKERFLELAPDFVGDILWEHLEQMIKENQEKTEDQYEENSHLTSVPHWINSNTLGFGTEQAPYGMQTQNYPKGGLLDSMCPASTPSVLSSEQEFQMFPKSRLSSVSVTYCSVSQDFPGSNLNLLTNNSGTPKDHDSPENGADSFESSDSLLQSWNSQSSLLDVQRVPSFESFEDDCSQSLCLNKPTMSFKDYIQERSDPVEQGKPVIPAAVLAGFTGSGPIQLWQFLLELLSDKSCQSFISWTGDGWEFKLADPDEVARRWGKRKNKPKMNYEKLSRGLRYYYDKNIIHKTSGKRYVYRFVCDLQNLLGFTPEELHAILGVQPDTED
# In short: as §1
# ELF5 = molecular target: T6, ELF5 (Homo sapiens, UniProt Q9UKW6-2 1-255); details: protein: recombinant; tags: N-terminal GST; dsDNA, one strand shown
# T6 sequence: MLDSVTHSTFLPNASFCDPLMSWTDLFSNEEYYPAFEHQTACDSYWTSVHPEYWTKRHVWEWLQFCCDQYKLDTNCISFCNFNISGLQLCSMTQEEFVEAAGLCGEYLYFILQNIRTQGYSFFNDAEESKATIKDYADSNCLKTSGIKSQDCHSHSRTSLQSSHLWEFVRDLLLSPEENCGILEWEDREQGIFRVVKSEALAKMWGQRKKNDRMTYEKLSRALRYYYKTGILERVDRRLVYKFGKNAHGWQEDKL
# In short: as §1
# ETV3 = molecular target: T7, ETV3 (Homo sapiens, UniProt P41162-2 1-143); details: protein: recombinant; tags: N-terminal GST; dsDNA, one strand shown
# T7 sequence: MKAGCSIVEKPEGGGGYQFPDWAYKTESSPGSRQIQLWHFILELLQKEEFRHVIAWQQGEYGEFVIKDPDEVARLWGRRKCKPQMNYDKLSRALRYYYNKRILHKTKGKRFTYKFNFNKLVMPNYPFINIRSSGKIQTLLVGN
# In short: as §1
# ETV6 = ETV6 (Homo sapiens, UniProt P41212 1-452); details: protein: recombinant; tags: N-terminal GST; dsDNA, one strand shown
# Sequence of ETV6 (P41212 whole entry): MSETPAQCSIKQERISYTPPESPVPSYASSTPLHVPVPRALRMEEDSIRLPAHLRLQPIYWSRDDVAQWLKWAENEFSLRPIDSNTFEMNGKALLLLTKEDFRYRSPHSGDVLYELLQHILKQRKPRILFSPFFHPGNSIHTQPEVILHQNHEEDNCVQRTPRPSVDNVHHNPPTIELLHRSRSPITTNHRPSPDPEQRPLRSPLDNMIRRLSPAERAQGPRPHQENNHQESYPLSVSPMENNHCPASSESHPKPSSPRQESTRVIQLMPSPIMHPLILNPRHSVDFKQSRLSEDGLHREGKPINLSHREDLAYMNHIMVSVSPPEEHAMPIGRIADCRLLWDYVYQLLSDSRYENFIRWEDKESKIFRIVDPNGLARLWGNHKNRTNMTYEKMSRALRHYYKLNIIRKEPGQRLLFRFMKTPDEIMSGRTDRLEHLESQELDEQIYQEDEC
# In short: as §1
# FEV = molecular target: T8, FEV (Homo sapiens, UniProt Q99581 1-238); details: protein: recombinant; tags: N-terminal GST; dsDNA, one strand shown
# T8 sequence: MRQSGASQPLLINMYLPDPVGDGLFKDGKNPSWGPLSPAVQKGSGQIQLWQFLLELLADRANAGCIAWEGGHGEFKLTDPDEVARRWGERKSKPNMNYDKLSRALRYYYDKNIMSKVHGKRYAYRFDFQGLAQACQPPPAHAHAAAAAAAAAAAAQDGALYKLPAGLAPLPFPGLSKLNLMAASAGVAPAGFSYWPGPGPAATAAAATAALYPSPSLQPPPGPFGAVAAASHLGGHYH
# In short: as §1
# ETV2 = molecular target: T9, ETV2 (Homo sapiens, UniProt O00321 1-342); details: protein: recombinant; tags: N-terminal GST; dsDNA, one strand shown
# T9 sequence: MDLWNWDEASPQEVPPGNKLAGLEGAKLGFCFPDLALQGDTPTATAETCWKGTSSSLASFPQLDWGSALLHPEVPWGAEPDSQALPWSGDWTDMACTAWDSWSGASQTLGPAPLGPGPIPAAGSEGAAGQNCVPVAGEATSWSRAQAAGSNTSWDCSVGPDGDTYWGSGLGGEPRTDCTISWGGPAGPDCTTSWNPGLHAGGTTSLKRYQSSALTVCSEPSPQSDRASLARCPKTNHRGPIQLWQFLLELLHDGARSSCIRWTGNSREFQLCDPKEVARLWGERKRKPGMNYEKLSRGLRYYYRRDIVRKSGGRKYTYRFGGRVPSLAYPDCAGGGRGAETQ
# In short: as §1
# SPDEF = molecular target: T10, SPDEF (Homo sapiens, UniProt O95238 1-335); details: protein: recombinant; tags: N-terminal GST; dsDNA, one strand shown
# T10 sequence: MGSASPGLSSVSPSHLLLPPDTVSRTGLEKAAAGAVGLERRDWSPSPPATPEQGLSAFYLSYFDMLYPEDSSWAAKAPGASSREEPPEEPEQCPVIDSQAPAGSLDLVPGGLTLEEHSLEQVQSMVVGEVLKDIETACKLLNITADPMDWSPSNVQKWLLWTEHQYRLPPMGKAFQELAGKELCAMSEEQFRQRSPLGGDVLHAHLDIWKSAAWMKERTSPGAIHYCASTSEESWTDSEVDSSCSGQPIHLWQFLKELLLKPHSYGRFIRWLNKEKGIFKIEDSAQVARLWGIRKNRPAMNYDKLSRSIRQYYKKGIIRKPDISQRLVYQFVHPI
# In short: as §1
# ETV7 = molecular target: T11, ETV7 (Homo sapiens, UniProt Q9Y603 1-341); details: protein: recombinant; tags: N-terminal GST; dsDNA, one strand shown
# T11 sequence: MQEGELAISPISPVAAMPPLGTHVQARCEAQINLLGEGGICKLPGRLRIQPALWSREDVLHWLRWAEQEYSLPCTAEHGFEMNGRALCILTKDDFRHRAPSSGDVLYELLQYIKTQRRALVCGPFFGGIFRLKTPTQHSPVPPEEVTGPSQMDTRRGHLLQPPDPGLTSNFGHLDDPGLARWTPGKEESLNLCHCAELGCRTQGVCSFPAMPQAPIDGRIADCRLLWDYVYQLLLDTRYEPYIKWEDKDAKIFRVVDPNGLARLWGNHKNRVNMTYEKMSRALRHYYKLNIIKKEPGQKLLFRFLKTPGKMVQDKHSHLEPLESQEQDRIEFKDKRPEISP
# In short: as §1
sequence,measurement,setting,value
TAGTCT,binding signal,ETV5,"1.01 fold enrichment (6-mer frequency, TF over GST control)"
same,binding signal,HSF1,"1.4 fold enrichment (6-mer frequency, TF over GST control)"
same,binding signal,SPIC,"1.05 fold enrichment (6-mer frequency, TF over GST control)"
same,binding signal,ELF4,"1.03 fold enrichment (6-mer frequency, TF over GST control)"
same,binding signal,ELF3,"1.14 fold enrichment (6-mer frequency, TF over GST control)"
same,binding signal,CRX,"1.4 fold enrichment (6-mer frequency, TF over GST control)"
same,binding signal,ETV1,"1.01 fold enrichment (6-mer frequency, TF over GST control)"
same,binding signal,ERF,"1.17 fold enrichment (6-mer frequency, TF over GST control)"
same,binding signal,ETV3L,"1.04 fold enrichment (6-mer frequency, TF over GST control)"
same,binding signal,ETS2,"1.09 fold enrichment (6-mer frequency, TF over GST control)"
same,binding signal,ELF5,"1.04 fold enrichment (6-mer frequency, TF over GST control)"
same,binding signal,ETV3,"1.12 fold enrichment (6-mer frequency, TF over GST control)"
same,binding signal,ETV6,"1.02 fold enrichment (6-mer frequency, TF over GST control)"
CAAATT,binding signal,FEV,"1.14 fold enrichment (6-mer frequency, TF over GST control)"
same,binding signal,ETV5,"1.2 fold enrichment (6-mer frequency, TF over GST control)"
same,binding signal,HSF1,"1.17 fold enrichment (6-mer frequency, TF over GST control)"
same,binding signal,SPIC,"1.16 fold enrichment (6-mer frequency, TF over GST control)"
same,binding signal,ELF4,"1.07 fold enrichment (6-mer frequency, TF over GST control)"
same,binding signal,ETV2,"1.09 fold enrichment (6-mer frequency, TF over GST control)"
same,binding signal,ELF3,"1.17 fold enrichment (6-mer frequency, TF over GST control)"
same,binding signal,CRX,"1.12 fold enrichment (6-mer frequency, TF over GST control)"
same,binding signal,ETV1,"1.18 fold enrichment (6-mer frequency, TF over GST control)"
same,binding signal,ERF,"1.17 fold enrichment (6-mer frequency, TF over GST control)"
same,binding signal,ETV3L,"1.18 fold enrichment (6-mer frequency, TF over GST control)"
same,binding signal,ETS2,"1.17 fold enrichment (6-mer frequency, TF over GST control)"
same,binding signal,SPDEF,"1.12 fold enrichment (6-mer frequency, TF over GST control)"
same,binding signal,ETV7,"1.14 fold enrichment (6-mer frequency, TF over GST control)"
same,binding signal,ELF5,"1.1 fold enrichment (6-mer frequency, TF over GST control)"
same,binding signal,ETV3,"1.13 fold enrichment (6-mer frequency, TF over GST control)"
same,binding signal,ETV6,"1.1 fold enrichment (6-mer frequency, TF over GST control)"
